Drawing on PubChem BioAssay, this text covers z-score for 27 molecules.

Each structure is given as a SMILES string.

The assay is described as follows: compound effects on differentiated 3T3-L1 adipocyte viability – cell-based, 3T3-L1 adipocytes, calcein-AM fluorescence, 48 h, basal, profiling panel (AID 1163). Further: test concentration not given here. The following applies: 3T3-L1 adipocytes viability, higher = more signal.
Turning to `O=C1C[C@]2(c3ccc([N+](=O)[O-])cc3)C(=O)N(Cc3ccccc3)c3cc(CO)ccc3[C@H]2N1CC12CC3CC(CC(C3)C1)C2`, the z-score was -1.02.

Turning to `Cc1c(NC(=O)/C(C#N)=C/C=C/c2ccc(N(C)C)cc2)c(=O)n(-c2ccccc2)n1C`, the z-score was 0.257.

As for `COCCOC(=O)N1C(=O)[C@@]2(c3ccccc31)[C@H](c1ccc(OCCO)cc1)N1[C@H](c3ccccc3)[C@H](c3ccccc3)OC(=O)[C@H]1[C@@H]2C(=O)Nc1nc2ccccc2s1`, the z-score was 0.73.

On to `COCCCNC(=O)[C@@]1(Sc2ccc(C)cc2)CC(=O)N(Cc2cc(C(F)(F)F)cc(C(F)(F)F)c2)[C@@H]1c1ccc(CO)cc1`, for which the z-score was -0.515.

With `CCCC[C@@H]1C[C@H]1[C@@H](NC(=O)c1ccccc1)c1ccc(Cl)cc1`, the z-score is -0.847.

Consider `CC(C)C(CO)N1C(=O)[C@]2(C)C3C(=O)OCCC/C=C\[C@H]3OC23C=CCN(c2ccc(Cl)cc2)C(=O)[C@@H]13` (some centres not stated), for which the z-score was -0.199.

For the molecule `COC(=O)[C@@]1(Cc2ccc(OC)cc2)[C@H]2c3cc(C(=O)N4CCCC4)n(CCc4cc5ccccc5[nH]4)c3C[C@H]2CN1C(=O)c1ccccc1`, the z-score was -0.0596.

With `CCCC[C@@H]1C[C@H]1[C@@H](NC(=O)c1cccnc1)c1ccc(-c2ccccc2)cc1`, the z-score is -0.438.

With `[N-]=[N+]=Nc1ccccc1[C@@H]1OC(c2ccc(OCCCO)cc2)=N[C@]1(CCS(=O)(=O)c1ccccc1)C(=O)NCCN1CCOCC1`, the z-score is 1.37.

On to `C[C@@H](OCc1ccccc1)C1NC(=O)[C@@]23C(=O)N[C@@H](Cc4ccccc4)C2[C@H](C)[C@@]2(C)O[C@H]2C3/C=C/C/C=C\CNC(=O)CNC1=O` (some centres not stated), for which the z-score is 1.41.

On to `C=C(CCCC)/C(=C/C[C@@H](OC(=O)c1ccncc1)c1cccc(OCCO)c1)c1cnc2ccccc2c1`, for which the z-score was 1.14.

Regarding `CC(=O)n1cc(C(O)C2C=CC3C(=O)N(c4ccccc4)C(=O)C3N2Nc2ccccc2)c2ccccc21` (configuration not stated), the z-score is 0.174.

Regarding `C=CCN1C(=O)[C@]2(CC=C)N=C(c3ccc(OCCCO)cc3)O[C@@H]2c2ccccc21`, the z-score is 0.931.

On to `CCOC(=O)C[C@H]1[C@H](OC(=O)Cc2ccc3c(c2)OCO3)[C@@H](NC(=O)C2CCCCC2)c2cc(OCCCO)ccc2N1C(=O)c1ccc2ccccc2n1`, for which the z-score was 1.72.

For `O=C1O[C@@H](c2ccccc2)[C@@H](c2ccccc2)N2[C@@H](c3ccccc3OCCO)[C@]3(C(=O)Nc4ccc(C#CC5=CCCCC5)cc43)[C@@H](C(=O)NC[C@H](O)c3ccccc3)[C@H]12`, the z-score was 1.68.

As to `O=C1OCC=C[C@H]2OC34C=CCN(Cn5nnc6ccccc65)C(=O)[C@H]3N(CCCCCCO)C(=O)[C@@H]4[C@@H]12` (some centres not stated), the z-score was 0.352.

On to `COCCCNC(=O)[C@]1(Cc2ccccc2N=[N+]=[N-])N=C(c2ccc(OCCCO)cc2)O[C@@H]1c1ccccc1N=[N+]=[N-]`, for which the z-score was 0.0826.

`CC(C)c1ccc(NN2C(C(O)c3ccco3)C=CC3C(=O)N(c4ccccc4)C(=O)C32)cc1` (configuration not stated): the z-score was -1.49.

Take `Cc1ccc(S[C@]2(C(=O)NCC(C)C)CC(=O)N(Cc3ccccc3Cl)[C@@H]2c2ccc(CO)cc2I)cc1`: the z-score was -0.201.

Regarding `C=CCC(OC(C)=O)[C@@H]1[C@@H](N(Cc2ccc(-c3ccccc3)cc2)C(=O)c2cccc3ccccc23)c2cc(OCCCO)ccc2N1C(=O)Cc1ccc2ccccc2c1` (some centres not stated), the z-score was -0.38.

With `CC=CC(O)C1C=CC2C(=O)N(C)C(=O)C2N1Nc1ccc([N+](=O)[O-])cc1[N+](=O)[O-]` (configuration not stated), the z-score was -0.682.

In the case of `CC(C)(C)OC(=O)CC[C@]1(C(=O)NCCN2CCOCC2)N=C(c2ccc(OCCCO)cc2)O[C@H]1c1ccccc1`, the z-score was -1.82.

As to `CCCCC(=C=CC[C@@H](O)c1ccc(OCCO)cc1)C[C@@H](O)COCc1ccccc1`, the z-score was 0.716.

As for `COC(=O)[C@H](Cc1ccccc1)N1CC(/C=C/C2CC2)=C[C@@H]1[C@@H](O)Cc1ccccc1`, the z-score was -0.0766.

Consider `COCCOC(=O)N1C(=O)[C@@]2(c3cc(C#CCC(C(=O)OC)C(=O)OC)ccc31)[C@H](c1ccc(OCCO)cc1)N1[C@H](c3ccccc3)[C@H](c3ccccc3)OC(=O)[C@H]1[C@@H]2C(=O)N1CCN(c2ncccn2)CC1`, for which the z-score was 1.2.

For `CN(C)C(=O)[C@]1(CCC(=O)OC(C)(C)C)N=C(c2ccc(OCCCO)cc2)O[C@@H]1c1ccccc1`, the z-score was -0.0645.

As for `COCCOC(=O)N1C(=O)[C@@]2(c3cc(C#CC4(O)CCCCCC4)ccc31)[C@H](C(N)=O)[C@H]1C(=O)O[C@H](c3ccccc3)[C@H](c3ccccc3)N1[C@@H]2c1ccccc1OCCO`, the z-score was 0.73.
